Results filed as inconclusive are left out. A call without a number means that no potency is given here. Calls of active or inactive are those of the source. Calls follow the shape of the dose curve; as a rule, active = well fitted cell-killing curve with a large enough effect in the repeat runs; inconclusive = weak or mixed curves, or effect the other way; inactive = flat fitted curve, though single readings scatter.
Experiment: qHTS assay to identify small molecule that activate the aryl hydrocarbon receptor (AhR) signaling pathway - cell viability counter screen (AID 743086);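 also: HepG2 liver cells carrying the AhR DRE luciferase reporter; nearly all actives have a fitted effect of over 45% in size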
Details: HepG2-AhR-luc viability, CellTiter-Fluor, 24 h; series mostly up to 70.3 µM
Excerpt: U.S. Tox21 Program National Center for Advancing Translational Sciences [NCATS] NIH Chemical Genomics Center [NCGC] U.S. Environmental Protection Agency [EPA] National Institutes of Environmental Health Sciences [NIEHS] National Toxicology Program [NTP] U.S. Food and Drug Administration [FDA] Tox21 Assay overview: The Aryl hydrocarbon Receptor (AhR), a member of the family of basic helix-loop-helix transcription factors, is crucial to adaptive responses to environmental changes. AhR mediates cellular responses to environmental pollutants such as aromatic hydrocarbons through induction of phase I and II enzymes but also interacts with other nuclear receptor signaling pathways A cell based HepG2-AhR-luc assay (HG2L7.5c1 cell line, developed by Dr. Michael S. Denison, University of California at Davis) was used to assess the activation of AhR. HepG2 (human hepatocellular carcinoma) cells were stably transfected with an Ah receptor-responsive firefly luciferase reporter gene plasmid containing 20 dioxin responsive elements and luciferase reporter gene. Increased luciferase activity can be used to identify the compounds that induce AhR activation. The cytotoxicity of the compounds screened against the HepG2-AhR-luc cell line was tested in parallel by measuring the cell viability using CellTiter-Fluor assay in the same wells.
Tox21 Assay Protocol Summary: 4000 cells in 5 uL/well were dispensed into white wall/solid bottom 1536-well plates using a Multidrop Combi (Thermo Fisher Scientific Inc., Waltham, MA) dispenser. After the assay plates were incubated at 37C for 5 h, 23 nL of compound or DMSO vehicle was transferred to the assay plates by a pintool station (Kalypsys, San Diego, CA). The plates were incubated at 37C for 24 hr. For cell viability measurement, 1 ul/well of CellTiter-Fluor reagent (Promega, Madison, WI) was added into the assay plates using a Flying Reagent Dispenser (FRD) (Aurora Discovery, CA),and then the assay plates were incubated at 37C for 30 min. The fluorescence intensity in the plates was measured using a ViewLux plate reader (PerkinElmer, Shelton, CT), followed by the addition of 4 uL of ONE-Glo Luciferase Assay reagent (Promega) using an FRD (Aurora Discovery). After the assay plates were incubated at room temperature for 30 min, luminescence intensity was measured using a ViewLux plate reader (Perkin Elmer).

Structure (SMILES)	Potency
O=C(NC1CCN(CCc2c[nH]c3ccccc23)CC1)c1ccccc1	inactive
COC(=O)c1cc(Cl)ccc1[N+](=O)[O-]	inactive
CCC(CC)C(=O)O	inactive
c1ccc(CCNc2nc(-c3ccccc3)cs2)cc1	inactive
CC(C)(C)N	inactive
CC(C)Oc1ccccc1O	inactive
CCCCOC(=O)CC#N	inactive
CC(C)CCCCCOC(=O)CS	inactive
Nc1ccccc1Nc1ccccc1	inactive
Nc1ncnc2c1ncn2[C@@H]1O[C@H](CO)[C@@H](O)[C@H]1O	inactive
Cc1cc(C)n(CO)n1	inactive
CC(C)=CCC[C@H](C)CCO	inactive
CCCCCCCCCCCCSCCOCCO	inactive
CC(O)CN (stereo not given)	inactive
O=C(O)c1c2ccccc2cc2ccccc12	inactive
NC(=O)c1ccccc1	inactive
CCC(=O)O[C@@H]1C[C@H]2CC[C@]1(C)C2(C)C	inactive
CC1(C)[C@@H]2CC[C@]3(C2)[C@@H]1C(=O)CCC3(C)C	inactive
CCCCCCCCCCCC(=O)OCC	inactive
O=C(OC1C[C@H]2CC[C@@H](C1)[N+]21CCCC1)C(O)(c1ccccc1)c1ccccc1 (stereo not given in full)	inactive

Structure (SMILES)	Potency
CC(C)(C)c1ccc(CCC=O)cc1	inactive
Clc1cccc(C(c2ccc3nc[nH]c3c2)n2ccnc2)c1 (stereo not given)	inactive
CCCc1ccc(OC)cc1	inactive
Cc1cc(SC2=C(O)C[C@@](CCc3ccc(N)cc3)(C(C)C)OC2=O)c(C(C)(C)C)cc1CO	inactive
C=CCCC	inactive
COc1ccc(C(=O)c2ccc(C)cc2)c(O)c1	inactive
O=C1c2ccccc2C(=O)C1c1ccc2ccccc2n1	inactive
C=C[Si]1(C)O[Si](C)(C=C)O[Si](C)(C=C)O[Si](C)(C=C)O1 (stereo not given)	inactive
O=C(O)CCc1nc2ccccc2[nH]1	inactive
NCCOCCOCCN	inactive
C=CC(C)(O)CC/C=C(/C)CCC=C(C)C (stereo not given)	inactive
CCCCCO	inactive
CCc1ccc(C(=O)C(C)CN2CCCCC2)cc1 (stereo not given)	inactive
CCCCCCCCCCCCCCCCC(=O)O	inactive
Nc1nc(Cl)nc2c1ncn2[C@H]1C[C@H](O)[C@@H](CO)O1	inactive
O=c1[nH][nH]c2ccccc12	inactive
CC(C)C/C=C(\C=O)c1ccccc1	inactive
CC(O)C(C)O (stereo not given)	inactive
CC1=C(C)C(=O)C(C(CCCCCC(=O)O)c2ccccc2)=C(C)C1=O (stereo not given)	inactive
CCc1cnc(C(=O)O)c(C(=O)O)c1	inactive
